# Experimental data from the supplement of paper PMC10849652.
# Targets with a hit are over-represented here; the source holds about 7,900 in all. About 0.6% of all pairs of compound and target were hits. A number with no mark means an inactive call.
# Experiments:
# Test in all cases: log2 fold change, soluble protein after heating vs DMSO (PISA); higher = thermal stabilisation; K562 cells, 10 uM, 30 min; active = over 0.2 and 3.5 SD of the protein, either way, in both replicates (recomputed)
# [1] = compound: C1COCCN1CCN2C3=CC=CC=C3N=C2NC(=O)C4=CC(=CC=C4)[N+](=O)[O-] [IRAK-1-4 Inhibitor I]
# Summary of the method: (§1)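 Aliquots of K562 cells (2×10^6 cells/mL) treated with 10 μM compound for 30 min were heated for 3 min over 48°C-58°C. After pooling and extraction in PBS with 0.5% NP-40 at 4°C, soluble protein from a 21,000xg, 90 min spin was quantified by TMTpro 16plex LC-MS/MS with channel sums equalised. Thermal stability is expressed against control samples, from duplicates, as a log2 fold change.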
# [2] = compound: C=CC(=O)N1CCC[C@@H](n2nc(-c3ccc(Oc4ccccc4)cc3)c3c(N)ncnc32)C1 [ibrutinib]
# Summary of the method: as §1
# [3] = compound: CC(=O)c1cnc2ccc(-c3cc(Cl)c(O)c(Cl)c3)nc2c1N[C@H]1CC[C@H](CN(C)C)CC1
# Summary of the method: as §1
# [4] = compound: CC(C)(C)Cn1c(N)nc2ccc(-c3[nH]c(C(C)(C)C)nc3-c3ccc(F)cc3)nc21 [ralimetinib]
# Summary of the method: as §1
# [5] = compound: CC(C)(O)CC(=O)NCCn1ccc2ncnc(Nc3ccc(Oc4cccc(C(F)(F)F)c4)c(Cl)c3)c21
# Summary of the method: as §1
# [6] = compound: CC(C)C1=C2N=C(C=C(N2N=C1)NCC3=CC=CC=C3)NCCCCCCN
# Summary of the method: as §1
# [7] = compound: CC(C)C[C@@H](C=O)NC(=O)[C@H](CC(C)C)NC(=O)[C@H](CC(C)C)NC(=O)OCc1ccccc1
# Summary of the method: as §1
# [8] = compound: CC(C)N(C[C@H]1O[C@@H](n2cnc3c(N)ncnc32)[C@H](O)[C@@H]1O)[C@H]1C[C@@H](CCc2nc3cc(C(C)(C)C)ccc3[nH]2)C1 [pinometostat]
# Summary of the method: as §1
# [9] = compound: CC1=C(C(CC(=O)N1)C2=CC=C(C=C2)C(F)(F)F)C(=O)NC3=C(C=C4C(=C3)C=NN4)F
# Summary of the method: as §1
# [10] = compound: CC1=C(C2=C(C=C1)C(=O)C3=CC=CC=C3N2CCCN)C
# Summary of the method: as §1
# UniProt Q9H1H9, sequence (Q9H1H9 whole entry, looked up): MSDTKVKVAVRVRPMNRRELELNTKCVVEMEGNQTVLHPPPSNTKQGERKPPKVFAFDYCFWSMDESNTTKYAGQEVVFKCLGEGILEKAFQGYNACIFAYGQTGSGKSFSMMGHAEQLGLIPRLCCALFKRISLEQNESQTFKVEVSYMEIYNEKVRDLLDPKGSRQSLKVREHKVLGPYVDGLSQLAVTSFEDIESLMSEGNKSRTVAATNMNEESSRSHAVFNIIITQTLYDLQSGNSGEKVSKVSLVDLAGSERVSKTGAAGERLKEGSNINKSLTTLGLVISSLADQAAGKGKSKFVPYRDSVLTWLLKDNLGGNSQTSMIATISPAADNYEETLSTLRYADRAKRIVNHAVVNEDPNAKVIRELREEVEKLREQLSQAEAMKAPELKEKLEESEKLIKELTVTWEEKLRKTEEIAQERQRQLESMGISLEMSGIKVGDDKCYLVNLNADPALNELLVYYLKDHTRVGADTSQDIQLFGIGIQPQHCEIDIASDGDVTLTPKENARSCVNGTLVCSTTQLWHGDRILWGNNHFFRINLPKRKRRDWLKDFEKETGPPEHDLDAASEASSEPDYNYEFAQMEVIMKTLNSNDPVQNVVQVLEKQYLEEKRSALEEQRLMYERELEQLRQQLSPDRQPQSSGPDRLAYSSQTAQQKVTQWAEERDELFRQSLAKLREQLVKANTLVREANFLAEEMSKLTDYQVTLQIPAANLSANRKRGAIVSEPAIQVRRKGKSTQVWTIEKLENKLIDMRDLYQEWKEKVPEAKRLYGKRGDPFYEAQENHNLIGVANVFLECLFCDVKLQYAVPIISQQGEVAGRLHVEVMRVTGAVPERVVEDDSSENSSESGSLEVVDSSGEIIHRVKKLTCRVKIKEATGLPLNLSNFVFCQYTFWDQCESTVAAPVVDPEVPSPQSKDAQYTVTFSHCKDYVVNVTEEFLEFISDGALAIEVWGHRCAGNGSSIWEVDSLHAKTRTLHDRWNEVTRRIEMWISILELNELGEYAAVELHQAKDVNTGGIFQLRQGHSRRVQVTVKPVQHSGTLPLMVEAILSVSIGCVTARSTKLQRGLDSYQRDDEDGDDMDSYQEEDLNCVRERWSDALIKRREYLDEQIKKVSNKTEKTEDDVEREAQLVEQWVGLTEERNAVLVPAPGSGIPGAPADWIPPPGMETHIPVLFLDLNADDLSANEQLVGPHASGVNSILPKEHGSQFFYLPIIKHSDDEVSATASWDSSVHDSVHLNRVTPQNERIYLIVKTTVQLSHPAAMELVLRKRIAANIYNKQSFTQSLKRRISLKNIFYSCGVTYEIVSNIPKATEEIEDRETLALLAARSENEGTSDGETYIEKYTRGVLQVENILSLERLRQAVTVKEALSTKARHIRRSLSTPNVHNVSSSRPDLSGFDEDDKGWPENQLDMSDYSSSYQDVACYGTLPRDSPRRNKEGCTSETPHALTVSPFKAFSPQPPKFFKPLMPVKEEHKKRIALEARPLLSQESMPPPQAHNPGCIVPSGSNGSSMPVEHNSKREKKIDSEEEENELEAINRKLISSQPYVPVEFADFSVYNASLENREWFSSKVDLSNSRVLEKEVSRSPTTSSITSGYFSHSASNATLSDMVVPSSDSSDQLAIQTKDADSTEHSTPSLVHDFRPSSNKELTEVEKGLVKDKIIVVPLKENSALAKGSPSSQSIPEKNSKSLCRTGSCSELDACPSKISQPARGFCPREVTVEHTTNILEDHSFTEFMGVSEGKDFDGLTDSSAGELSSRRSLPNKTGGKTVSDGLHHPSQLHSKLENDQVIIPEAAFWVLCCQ
# UniProt Q6P1A2, sequence (Q6P1A2 whole entry, looked up): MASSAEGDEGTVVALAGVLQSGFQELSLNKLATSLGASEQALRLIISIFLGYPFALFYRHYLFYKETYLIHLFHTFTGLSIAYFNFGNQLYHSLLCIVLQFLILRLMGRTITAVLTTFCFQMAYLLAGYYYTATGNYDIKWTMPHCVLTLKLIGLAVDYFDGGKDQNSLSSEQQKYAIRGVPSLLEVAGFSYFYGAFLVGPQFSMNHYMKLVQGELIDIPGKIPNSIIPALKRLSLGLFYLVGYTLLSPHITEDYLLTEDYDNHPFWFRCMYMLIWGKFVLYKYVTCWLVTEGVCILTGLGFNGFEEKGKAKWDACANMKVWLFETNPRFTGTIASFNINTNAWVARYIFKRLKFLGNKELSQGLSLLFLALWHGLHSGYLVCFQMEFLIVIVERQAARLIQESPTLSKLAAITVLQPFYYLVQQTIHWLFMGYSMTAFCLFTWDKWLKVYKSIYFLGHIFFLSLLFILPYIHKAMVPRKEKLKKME
# UniProt O60333, sequence (O60333 whole entry, looked up): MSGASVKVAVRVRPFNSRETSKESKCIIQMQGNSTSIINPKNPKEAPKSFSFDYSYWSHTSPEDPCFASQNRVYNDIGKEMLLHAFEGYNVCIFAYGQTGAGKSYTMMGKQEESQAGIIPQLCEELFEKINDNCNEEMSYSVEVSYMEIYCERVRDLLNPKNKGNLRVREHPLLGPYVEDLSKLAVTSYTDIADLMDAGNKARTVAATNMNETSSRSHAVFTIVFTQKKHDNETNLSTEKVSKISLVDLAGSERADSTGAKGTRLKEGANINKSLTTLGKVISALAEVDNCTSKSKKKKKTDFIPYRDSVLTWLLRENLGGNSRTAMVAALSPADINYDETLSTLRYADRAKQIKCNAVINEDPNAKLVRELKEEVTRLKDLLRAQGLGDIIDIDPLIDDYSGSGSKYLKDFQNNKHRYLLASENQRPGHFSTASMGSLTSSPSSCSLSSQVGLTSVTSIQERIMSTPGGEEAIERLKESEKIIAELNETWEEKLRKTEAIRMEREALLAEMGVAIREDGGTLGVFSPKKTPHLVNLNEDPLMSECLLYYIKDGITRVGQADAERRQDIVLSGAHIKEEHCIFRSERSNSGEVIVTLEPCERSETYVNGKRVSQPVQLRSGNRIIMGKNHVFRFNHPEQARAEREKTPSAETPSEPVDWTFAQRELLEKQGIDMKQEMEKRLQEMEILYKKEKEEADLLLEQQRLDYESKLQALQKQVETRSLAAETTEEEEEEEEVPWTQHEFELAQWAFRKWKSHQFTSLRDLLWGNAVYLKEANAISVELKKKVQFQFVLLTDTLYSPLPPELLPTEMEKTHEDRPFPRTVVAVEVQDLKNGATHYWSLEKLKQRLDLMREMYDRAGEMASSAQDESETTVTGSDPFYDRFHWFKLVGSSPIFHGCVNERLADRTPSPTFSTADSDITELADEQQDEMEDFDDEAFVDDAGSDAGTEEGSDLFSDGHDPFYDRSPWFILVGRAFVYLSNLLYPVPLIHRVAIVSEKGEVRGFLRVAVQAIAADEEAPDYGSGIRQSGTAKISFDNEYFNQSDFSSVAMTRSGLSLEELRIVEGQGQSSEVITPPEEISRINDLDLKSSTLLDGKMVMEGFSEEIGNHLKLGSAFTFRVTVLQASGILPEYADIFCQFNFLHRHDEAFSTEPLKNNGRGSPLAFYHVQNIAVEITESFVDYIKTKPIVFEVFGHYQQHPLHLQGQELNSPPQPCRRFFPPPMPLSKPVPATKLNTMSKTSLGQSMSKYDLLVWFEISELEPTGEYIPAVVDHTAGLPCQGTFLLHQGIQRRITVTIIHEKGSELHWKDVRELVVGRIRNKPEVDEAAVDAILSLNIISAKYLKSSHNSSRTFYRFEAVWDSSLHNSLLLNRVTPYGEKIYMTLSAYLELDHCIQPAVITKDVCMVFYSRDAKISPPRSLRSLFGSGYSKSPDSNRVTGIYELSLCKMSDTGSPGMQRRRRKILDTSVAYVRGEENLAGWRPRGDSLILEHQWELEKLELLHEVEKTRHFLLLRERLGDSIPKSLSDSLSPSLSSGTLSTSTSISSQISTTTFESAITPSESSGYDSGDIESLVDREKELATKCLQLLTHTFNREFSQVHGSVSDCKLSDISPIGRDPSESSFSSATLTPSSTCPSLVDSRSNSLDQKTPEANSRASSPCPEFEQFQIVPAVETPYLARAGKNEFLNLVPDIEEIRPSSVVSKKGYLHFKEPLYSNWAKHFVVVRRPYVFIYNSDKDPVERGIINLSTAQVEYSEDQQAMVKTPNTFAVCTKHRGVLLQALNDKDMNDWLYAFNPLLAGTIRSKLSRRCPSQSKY
# UniProt Q14974, sequence (Q14974 whole entry, looked up): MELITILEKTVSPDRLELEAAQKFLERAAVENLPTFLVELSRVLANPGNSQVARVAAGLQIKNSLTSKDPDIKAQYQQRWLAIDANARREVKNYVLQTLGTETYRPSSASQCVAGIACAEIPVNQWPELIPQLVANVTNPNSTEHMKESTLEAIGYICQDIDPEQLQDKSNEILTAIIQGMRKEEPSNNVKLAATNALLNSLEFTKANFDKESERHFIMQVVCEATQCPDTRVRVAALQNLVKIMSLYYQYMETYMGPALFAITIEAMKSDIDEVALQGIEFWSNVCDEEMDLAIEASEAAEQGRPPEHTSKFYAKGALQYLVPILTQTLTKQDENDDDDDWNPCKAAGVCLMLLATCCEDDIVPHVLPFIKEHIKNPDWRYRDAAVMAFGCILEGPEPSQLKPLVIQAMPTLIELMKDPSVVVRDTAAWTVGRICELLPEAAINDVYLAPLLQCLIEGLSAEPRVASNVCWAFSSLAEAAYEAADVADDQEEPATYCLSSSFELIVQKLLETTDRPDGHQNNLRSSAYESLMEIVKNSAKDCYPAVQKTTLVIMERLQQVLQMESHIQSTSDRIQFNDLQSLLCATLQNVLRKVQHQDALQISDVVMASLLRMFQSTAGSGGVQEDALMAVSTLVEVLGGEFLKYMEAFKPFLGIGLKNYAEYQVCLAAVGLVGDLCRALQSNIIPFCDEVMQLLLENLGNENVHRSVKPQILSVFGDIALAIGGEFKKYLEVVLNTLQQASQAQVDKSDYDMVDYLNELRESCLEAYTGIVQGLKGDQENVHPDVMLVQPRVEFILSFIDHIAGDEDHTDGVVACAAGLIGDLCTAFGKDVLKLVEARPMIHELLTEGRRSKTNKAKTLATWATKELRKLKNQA
# UniProt Q8WV07, sequence (Q8WV07 whole entry, looked up): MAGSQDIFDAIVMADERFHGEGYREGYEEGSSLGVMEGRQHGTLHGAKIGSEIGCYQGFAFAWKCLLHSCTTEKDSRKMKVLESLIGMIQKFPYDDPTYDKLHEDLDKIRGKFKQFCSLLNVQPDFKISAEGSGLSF
Target,log2 fold change [1],log2 fold change [2],log2 fold change [3],log2 fold change [4],log2 fold change [5],log2 fold change [6],log2 fold change [7],log2 fold change [8],log2 fold change [9],log2 fold change [10]
MAP2K2 (UniProt P36507),0.045,0.012,-0.496 (active),0.105,-0.065,-0.02,0.056,0.003,0.011,-0.001
KEL (UniProt P23276),-0.001,0.052,-0.028,-0.011,0.054,0.025,-0.102,-0.02,-0.006,0.041
KPNA4 (UniProt O00629),0.008,-0.016,-0.057,-0.048,0.028,-0.063,-0.02,-0.001,0.041,-0.347 (active)
IPO11 isoform 2 (UniProt Q9UI26),0.011,-0.014,0.039,-0.016,-0.095,0.018,-0.039,-0.035,0.002,-0.018
INPP1 (UniProt P49441),-0.001,0.023,-0.003,-0.108,-0.039,0.016,-0.007,-0.054,-0.072,-0.03
MAN2B2 (UniProt Q9Y2E5),0.086,-0.079,-0.171,0.029,-0.033,-0.078,0.043,0.089,0.064,-0.048
MAPKAPK2 (UniProt P49137),0.039,-0.009,0.267 (active),0.213,-0.03,-0.048,-0.022,-0.028,-0.03,-0.009
KIF1B isoform 4 (UniProt O60333),-0.004,-0.017,0,-0.029,-0.063,0.002,0.002,0.061,-0.057,-0.024
MFF (UniProt Q9GZY8),0.038,0.025,-0.228,0.018,0.002,-0.074,0.048,-0.012,0.124,-0.042
MFGE8 (UniProt Q08431),-0.058,0.016,0.269,0.152,0.105,0,0.191,0.12,-0.008,-0.038
KPNB1 (UniProt Q14974),-0.079,-0.041,0.033,0.042,-0.036,-0.355 (active),0.035,0.113,0.012,-0.038
LTO1 (UniProt Q8WV07),-0.028,0.037,0.061,0.028,0.011,-0.017,0,-0.028,0.04,0.041
LPIN1 isoform 7 (UniProt Q14693),0.035,0.029,-0.379 (active),0.016,-0.033,-0.054,0.046,0.082,0.092,0.006
MIEF1 (UniProt Q9NQG6),0.056,-0.003,-0.016,-0.07,-0.183,-0.247,-0.034,-0.038,-0.085,0.112
MAIP1 (UniProt Q8WWC4),0,-0.014,-0.004,-0.028,0.09,-0.201,-0.026,-0.042,-0.011,0.052
LPGAT1 (UniProt Q92604),-0.115,-0.05,0.064,0.041,-0.066,-0.277,-0.057,0.013,0.037,0.069
LRPPRC (UniProt P42704),-0.18,-0.013,-0.439,-0.144,-0.891,-1.09 (active),0.059,0,0.062,-0.252
KIF13A (UniProt Q9H1H9),0.045,0.042,0.047,-0.015,0.025,-0.069,0.035,-0.008,-0.01,-0.044
INPP5B (UniProt P32019),-0.1,-0.048,-0.013,0.062,-0.053,-0.308 (active),0.122,0.101,0.042,-0.077
METTL18 (UniProt O95568),0.01,0.019,0.013,-0.036,0.016,-0.009,-0.003,0.023,0.065,0.072
LMNB1 (UniProt P20700),-0.004,-0.03,-0.22,0.015,0.091,-0.048,0.031,0.011,0.01,-0.082
IGFBP4 (UniProt P22692),0.011,-0.015,0.171,-0.04,0.047,0.028,0.054,0.032,0.034,-0.09
INTS5 (UniProt Q6P9B9),0.076,-0.039,0.529,0.019,-0.232,0.052,-0.064,0.033,-0.102,0.073
MED12 isoform 2 (UniProt Q93074),-0.057,-0.098,-0.747 (active),-0.05,-0.024,-0.291,-0.005,0.251,-0.053,-0.04
MGST1 (UniProt P10620),0.002,0.033,0.064,-0.01,-0.001,-0.004,0.011,-0.074,0.032,0.054
LEO1 (UniProt Q8WVC0),0.134,0.026,-0.027,-0.031,-0.044,-0.016,0.068,0.019,0.019,-0.394 (active)
MCL1 (UniProt Q07820),0.052,0.095,-0.036,0.175,-0.054,-0.234,0.295,-0.186,0.091,-0.117
LPCAT3 (UniProt Q6P1A2),0.014,-0.034,0.099,0.009,0.148,-0.65 (active),-0.004,0.083,-0.004,0.03
KHDC4 (UniProt Q7Z7F0),0.034,0.025,0.003,0.012,-0.201,-0.009,0.015,-0.001,0.008,0.021
